S1P2 antag: S1P2 (human) receptor antagonism; 97,000 compounds, 0.21% hits; inhibition, % at 5 µM; O95136; cell-based S1P2 antagonist assay, inhibition at 5 uM; in the data active = inhibition above about 45%;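 note: CRE beta-lactamase reporter cells expressing human S1P2 stimulated with S1P; 0% = agonist at EC80 alone and 100% = agonist plus reference antagonist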
GALR2 agonist: activates the human galanin receptor 2; GALR2-expressing cells, agonist activation read-out; activation, % (no concentration beside the values); 140,000 compounds, 0.48% hits; AID 803; in the data active = activation above about 5%, passing the limit was not always enough;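 note: 0% = vehicle buffer wells and 100% = reference agonist at full effect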
Mac1 fbg enh: enhancers of human CD11b/CD18 binding to fibrinogen. AID 1499. K562 CD11b/CD18 adhesion to fibrinogen, ATPlite luminescence. P05107+P11215. 93,000 compounds, 0.07% hits. activation, % at 10 µM;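 active = 10 µM primary screen giving 50% or more activity, confirmed by 40% or more on retest at that dose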
Target sequence (P05107 whole entry, looked up, other chains not shown): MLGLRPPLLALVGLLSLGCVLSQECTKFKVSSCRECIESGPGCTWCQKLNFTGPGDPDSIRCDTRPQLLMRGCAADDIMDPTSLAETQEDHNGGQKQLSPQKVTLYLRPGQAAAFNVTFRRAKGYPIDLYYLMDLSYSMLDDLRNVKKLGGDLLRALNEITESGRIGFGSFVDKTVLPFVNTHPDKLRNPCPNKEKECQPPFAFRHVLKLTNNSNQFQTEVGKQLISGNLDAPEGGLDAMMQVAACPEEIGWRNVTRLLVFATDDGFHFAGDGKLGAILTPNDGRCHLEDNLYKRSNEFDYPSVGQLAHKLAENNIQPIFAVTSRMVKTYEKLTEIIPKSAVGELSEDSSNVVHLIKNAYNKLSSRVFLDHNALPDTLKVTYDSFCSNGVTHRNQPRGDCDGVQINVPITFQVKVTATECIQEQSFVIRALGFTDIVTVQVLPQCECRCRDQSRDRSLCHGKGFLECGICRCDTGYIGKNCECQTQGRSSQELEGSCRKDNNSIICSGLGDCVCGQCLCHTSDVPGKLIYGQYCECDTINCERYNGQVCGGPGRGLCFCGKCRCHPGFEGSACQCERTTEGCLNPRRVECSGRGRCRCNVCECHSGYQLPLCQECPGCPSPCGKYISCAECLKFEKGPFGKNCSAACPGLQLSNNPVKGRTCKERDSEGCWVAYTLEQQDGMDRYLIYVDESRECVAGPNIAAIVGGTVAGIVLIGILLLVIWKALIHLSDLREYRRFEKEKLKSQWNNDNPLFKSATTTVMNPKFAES
S1P2 ag: activates the human S1P2 receptor. O95136. 97,000 compounds, 0.46% hits. S1P2-expressing cell line, agonist reporter read-out. activation, % at 4.5 µM. AID 729; in the data active = activation above about 16%;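 note: 0% = vehicle low control and 100% = maximal reference agonist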
GALR2 blocker: blocks the human galanin receptor 2; O43603; GALR2-expressing cells, antagonist mode; inhibition, % at 4 µM; 140,000 compounds, 0.39% hits; in the data active = inhibition above about 27%;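 note: cells stimulated with galanin 1-16 at roughly its EC80; 0% = agonist challenge control and 100% = basal control without agonist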
CD11b adhes inh: blocks human CD11b/CD18 adhesion to fibrinogen. inhibition, % at 10 µM. P05107+P11215. AID 1497. 93,000 compounds, 0.54% hits. K562 CD11b/CD18 adhesion to fibrinogen, ATPlite luminescence; Mn2+ added to activate the integrin;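 active = primary inhibition of 50% or more at 10 µM, then 40% or more on retest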
An asterisk follows results filed as active. Sampled rows, rich in hits. Any-hit rate of the full collection: about 1.4%.

O=c1c2ccccc2[nH]c2ccccc12 was read as GALR2 agonist 5.6* and GALR2 blocker 8.
`Oc1c(C=Nc2cccnc2)sc2ccccc12` gave S1P2 antag 7, GALR2 agonist 0, Mac1 fbg enh -3, S1P2 ag -2, GALR2 blocker 10 and CD11b adhes inh 25.
Screening CCOc1ccc(-n2c(-c3ccc(OC)cc3)c[n+]3c2CCCCC3)cc1 returned GALR2 agonist 0, Mac1 fbg enh -7, GALR2 blocker 1 and CD11b adhes inh 100*.
Screening COc1cc(/C=C(\C#N)c2nc3ccc(C)cc3[nH]2)c([N+](=O)[O-])cc1OC returned S1P2 antag -3, GALR2 agonist -2, Mac1 fbg enh -3, S1P2 ag 18*, GALR2 blocker 8 and CD11b adhes inh -10.
`Oc1cccc2ccc(Nc3ccccn3)nc12` gave GALR2 agonist -2, Mac1 fbg enh -4, GALR2 blocker 30* and CD11b adhes inh 42.
`COc1cc(/C=N\Nc2nc3ccccc3[nH]2)cc(OC)c1OC` gave S1P2 antag -6, GALR2 agonist -2, Mac1 fbg enh -2, S1P2 ag 4, GALR2 blocker 12 and CD11b adhes inh 14.
CC(=O)c1ccc(NC(=O)Nc2ncn(Cc3cccc(C)c3)n2)cc1 was read as S1P2 antag -5, GALR2 agonist 0, S1P2 ag -13 and GALR2 blocker 7.
Cc1ccc2nc3c(cc2c1)c(NC(=O)c1ccccn1)nn3CC(C)C was read as S1P2 antag -22, GALR2 agonist 3, Mac1 fbg enh 2, S1P2 ag 19*, GALR2 blocker -11 and CD11b adhes inh 11.
Screening Clc1ccc(N2N=C(c3cccs3)CC2c2ccco2)cc1 (stereo not drawn) returned S1P2 antag -78, GALR2 agonist 70*, S1P2 ag 102* and GALR2 blocker -5.
Cc1ccccc1NC(=O)CN1C(=O)S/C(=C\c2cccn2-c2cccc(C(=O)O)c2)C1=O was read as S1P2 antag -18, GALR2 agonist -2, Mac1 fbg enh -2, S1P2 ag -3, GALR2 blocker 9 and CD11b adhes inh -14.
Screening O=C1CN(c2nc(-c3ccccc3)c3cc(Cl)ccc3n2)c2ccccc2N1 returned GALR2 agonist 0 and GALR2 blocker -7.
CC(C)C1Cc2c(sc3[nH]c(=S)n(Cc4ccccc4)c(=O)c23)CO1 (stereo not drawn) was read as S1P2 antag -16, GALR2 agonist 0, Mac1 fbg enh -6, S1P2 ag -5, GALR2 blocker -3 and CD11b adhes inh 53*.
`COc1ccc(-c2cn(-c3ccc(OC)cc3)c3[n+]2-c2ccccc2CC3)cc1` gave GALR2 agonist -1, Mac1 fbg enh -3, GALR2 blocker 6 and CD11b adhes inh 84*.
CC(NC(=O)c1ccccc1)c1nc2ccccc2n1Cc1ccccc1F (stereo not drawn) was read as S1P2 antag 5, GALR2 agonist -1, S1P2 ag -2 and GALR2 blocker 5.
Screening CCOc1cc(NC(=S)NCC2CCCO2)c(OCC)cc1NC(=O)c1cccc(C)c1 (stereo not drawn) returned S1P2 antag -5, GALR2 agonist -4, S1P2 ag 0 and GALR2 blocker 3.
For Cc1ccc(S(=O)(=O)N(C)c2ccc(C(=O)N3CCN(Cc4ccc5c(c4)OCO5)CC3)cc2)cc1 the results were S1P2 antag 2, GALR2 agonist -2, Mac1 fbg enh -9, S1P2 ag -5, GALR2 blocker 6 and CD11b adhes inh 61*.
CN(C(=O)COc1cccc(Br)c1)C1CCS(=O)(=O)C1 (stereo not drawn) was read as S1P2 antag 25, GALR2 agonist -1, Mac1 fbg enh 1, S1P2 ag -11, GALR2 blocker 4 and CD11b adhes inh -13.
For O=C(O)CCCN1C(=O)/C(=C/c2ccc(-c3nc4ccccc4s3)o2)SC1=S the results were S1P2 antag 9, GALR2 agonist -4, Mac1 fbg enh 41, S1P2 ag -7, GALR2 blocker -13 and CD11b adhes inh 93*.
`COCCCn1c(=N)c(C(=O)NC2CCCCC2)cc2c(=O)n3ccccc3nc21` gave S1P2 antag -56, GALR2 agonist 16*, S1P2 ag 32* and GALR2 blocker -26.
`COc1ccc(C2CC(c3ccccc3)=NN2c2ccc(N)cc2)cc1` (stereo not drawn) gave GALR2 agonist 0 and GALR2 blocker 14.
For COc1ccc(/C=C/C(=O)Nc2sc3c(c2C(=O)NCc2cccnc2)CCCC3)cc1 the results were S1P2 antag 6, GALR2 agonist -1, S1P2 ag -9 and GALR2 blocker 5.
Screening Cc1oc(-c2ccc(Cl)cc2)nc1CN1CCCC(C(=O)NCc2cccnc2)C1 (stereo not drawn) returned S1P2 antag 23, GALR2 agonist -1, Mac1 fbg enh -10, S1P2 ag -11, GALR2 blocker 8 and CD11b adhes inh 84*.
`CCCNC(=O)c1c(N)n(-c2cccc(OC)c2)c2nc3ccccc3nc12` gave S1P2 antag -29, GALR2 agonist 18*, S1P2 ag 21* and GALR2 blocker -5.
Screening COc1ccc(Cn2nnnc2C(c2cccs2)N2CCCCCC2)cc1 (stereo not drawn) returned S1P2 antag 0, GALR2 agonist 1, Mac1 fbg enh 2, S1P2 ag -7, GALR2 blocker -4 and CD11b adhes inh 12.
Screening COc1ccc(NC(=O)C2CCCN(S(=O)(=O)c3cnc[nH]3)C2)cc1 (stereo not drawn) returned S1P2 antag -2, GALR2 agonist -2, Mac1 fbg enh -2, S1P2 ag -7, GALR2 blocker -1 and CD11b adhes inh 4.
Cc1c(N/N=C(\C#N)C(=O)c2ccc(Cl)cc2)c(=O)n(-c2ccccc2)n1C was read as GALR2 agonist -2 and GALR2 blocker -3.
Screening O=C(COc1ccccc1O)c1cccs1 returned GALR2 agonist -2, Mac1 fbg enh -1, GALR2 blocker 0 and CD11b adhes inh 0.
For O=C1c2ccccc2NC2(CCCCC2)N1N=C1CCCCC1 the results were GALR2 agonist -1 and GALR2 blocker -2.
COc1ccccc1C1C(C(C)=O)=C(C)N=c2s/c(=C\c3cc(OC)c(OC)c(OC)c3)c(=O)n21 (stereo not drawn) was read as S1P2 antag -39, GALR2 agonist 4, S1P2 ag 17* and GALR2 blocker 2.
`O=c1[nH]c(SCc2cccc(Cl)c2)nc2c1CCCC2` gave S1P2 antag 7, GALR2 agonist -3, Mac1 fbg enh 1, S1P2 ag -2, GALR2 blocker 4 and CD11b adhes inh -4.
